Here are results for 40 compounds from PubChem BioAssay (NCI).

The panel holds about 83,000 compounds, 20% with a hit somewhere; the sample as a whole holds those more often.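 Negative percent growth values reflect cell death: -40 means 40% of the cells present at the start died, and -100 means all died.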 Calls of active or inactive are those of the source. The calls were made as follows: active = growth percent below 10; inactive = the rest.

The experiment concerns HL-60(TB) leukemia. Description: NCI-60 one-dose screen, 48 h (100 = growth as untreated, 0 = no growth, -100 = all killed). Particulars: 10 µM unless noted.
`CC(=O)Oc1ccccc1C(=O)Oc1ccc(C(=O)/C=C/c2ccncc2)cc1`: the growth was 3.04% (active). As for `FC(F)(F)CN1CCN(CCn2c(C(F)(F)F)cc3c(Cl)ncnc32)CC1`, the growth was -65.2% (active). To `CCOC(=O)CNC(=O)CN(Cc1ccccc1)C(=O)[C@@]1(C)CCC[C@]2(C)[C@H]3CC4C(C(C)C)=C[C@]3(CC[C@H]21)[C@@H]1C(=O)CCC(=O)[C@H]41` belongs 2.73% (active). Turning to `CC1(c2ccccc2)NC(=O)N(CC(=O)Nc2ccc(C(=O)/C=C/c3ccc(Cl)cc3)cc2)C1=O` (stereo not given), the growth was -27.7% (active). For `Cc1cc(C)nc(NS(=O)(=O)c2ccc(N/C(N)=N/c3nccc(-c4ccccc4)n3)cc2)n1` the value was -25.8% (active); for `Cc1oc(-c2ccccc2)nc1CN[C@@H]1C[C@@H]2C[C@H]([C@H]1C)C2(C)C`, -23.7% (active).

On to `Cc1cc(=O)oc2cc(OCCOc3ccc(/C=C/C(=O)Nc4ccccc4N)cc3)ccc12`, for which the growth is 0.0457% (active). On to `N#CC1=C(c2ccco2)Nc2c(c(-c3ccccc3)nn2-c2ccccc2)C12C(=O)Nc1ccc(Br)cc12` (stereo not given), for which the growth is 51.1% (inactive). To `C#CCOc1cc(N(CC)CC)ccc1C(C(=O)NC(C)(C)C)N(C(=O)C1CCc2cc(F)ccc2O1)c1cc(C)cc(C)c1` (stereo not given) belongs 7.34% (active).

Take `CN1C(=O)N(C)C2SC(N/N=C/c3cccs3)=NC21` (stereo not given): the growth was -19.5% (active).

Regarding `COc1cc(/C=C/C(=O)c2nnn(-c3ccc(Cl)cc3)c2C)cc(OC)c1OC`, the growth is -5.43% (active). Turning to `COc1cc2c(c(OC)c1OC)C(=O)CC(c1cccc(NC(=O)c3cc(N)ccc3Cl)c1)O2` (stereo not given), the growth is 52.2% (inactive). To `Oc1ccc(Cl)c(Nc2nc(SCCN3CCOCC3)nc3c2cnn3CC(Cl)c2ccc(Br)cc2)c1` (stereo not given) belongs -36.2% (active); to `C=C1CC[C@@H]2[C@]3(C)COC(c4cn[nH]c4-c4ccc(F)cc4)O[C@@H]3CC[C@@]2(C)[C@@H]1C/C=C1/C(=O)OCC1O` (stereo not given in full), -21.7% (active); to `COc1ccc2c(c1)c(-c1cc3nc(-c4cn(C)c5ncc(Br)cc45)cc(N)n3n1)cn2C`, -59.7% (active). For `CCCCSc1nc(Nc2ccc(/C(C)=N/NC(N)=S)cc2)c(C#N)c(-c2ccc(F)cc2)n1` the value was 90.7% (inactive); for `CC1CCc2c(sc3nc(SCC(=O)c4cccc([N+](=O)[O-])c4)n(-c4ccccc4)c(=O)c23)C1` (stereo not given), 87.1% (inactive). To `C/C(=C\c1ccc(O)cc1O)c1ccc2ccc(O)cc2[o+]1` belongs 63.2% (inactive). Turning to `O=C(CNc1nc(-c2ccccc2)cs1)Nc1ccc(Cl)cc1`, the growth was -46.7% (active). To `CCc1ccccc1NC(=O)N/C(N)=N/c1nc2ccccc2s1` belongs -27.2% (active); to `N#CC1=C(c2cccs2)Nc2c(c(-c3ccccc3)nn2-c2ccccc2)C12C(=O)Nc1ccc(Br)cc12` (stereo not given), -7.78% (active). For `Cn1ncc2c(N)nc(Oc3ccccc3-c3ccccc3)nc21` the value was -18.4% (active). As to `Cc1ccc(C(SCCNCc2cc(N(C)C)ccn2)(c2ccccc2)c2ccccc2)cc1`, the growth was -40.9% (active).

With `CCCn1c(=O)c2[nH]c(-c3ccc(OCc4nc5ccc(F)cc5[nH]4)cc3)nc2n(CCC)c1=O`, the growth was 38.2% (inactive). For `CCOC(=O)C1=C(N)N(c2ccccc2)C2=C(C(=O)CC(C)(C)C2)C1c1ccc(N2CCOCC2)cc1` (stereo not given) the value was 101% (inactive); for `COc1cccc(-c2nc(Nc3ccc(S(N)(=O)=O)cc3)c3ccccc3n2)c1`, 35% (inactive); for `O=C(COc1ccc(NC(=O)Nc2ccc(Cl)c(Cl)c2)cc1)N=Nc1c(O)[nH]c2ccc(Cl)cc12`, -23% (active). For the compound `Oc1ccc(Cl)c(Nc2ncnc3c2cnn3CC(Cl)c2ccc(Br)cc2)c1` (stereo not given), the growth was 80.5% (inactive). For `C/C(=N\N=C\c1cc([N+](=O)[O-])ccc1Cl)c1ccc2c(c1)Nc1ccccc1S2` the value was 84.6% (inactive). To `C/C(=N\Nc1ccc(C(=O)O)cc1)c1cnn(-c2cc(=O)[nH]c3ccc(C)cc23)c1C` belongs 101% (inactive). For `CN1CCN(c2ccc(C(=O)/C=C/c3cc(C(F)(F)F)ccc3Cl)cc2)CC1` the value was -29.3% (active). Consider `Oc1ccc(F)c(Nc2nc(SCCN3CCOCC3)nc3c2cnn3CC(Cl)c2ccc(Br)cc2)c1` (stereo not given), for which the growth was 2.22% (active).

`Cc1cc(=O)oc2cc(OCCCCOc3ccc(/C=C/C(=O)Nc4ccc(F)c(Cl)c4)cc3)ccc12`: the growth was 97.6% (inactive).

On to `OCCNc1oc(-c2ccccc2)nc1[P+](c1ccccc1)(c1ccccc1)c1ccccc1`, for which the growth is -29.6% (active). Regarding `CCOC(=O)c1ccc(Nc2nc(NN)nc(-c3ccc(F)cc3)c2C#N)cc1`, the growth is 88% (inactive). On to `O=C(Nc1ccc(OCc2ccc(F)cc2)cc1)Nc1ccc(Cl)c(C(F)(F)F)c1`, for which the growth was -3.24% (active). For `COc1ccc(-c2cc(C(=O)N=Nc3c(O)[nH]c4ccc(Br)cc34)c3ccccc3n2)cc1` the value was 21.1% (inactive); for `CC(C)CSc1nc(NCCc2c[nH]c3ccccc23)c(C#N)c(-c2ccc(Cl)cc2)n1`, 47.5% (inactive); for `O=C(c1ccccc1)c1ccc2nc(-c3ccc(F)cc3)[nH]c2c1`, 36.1% (inactive). To `C=CCSc1nnc(-c2c(C)nc3sccn23)o1` belongs 119% (inactive).
